Cav3 T inh: human Cav3.2 channel inhibition, primary screen; B-score at 10 µM; AID 449739; Cav3.2-expressing cells, Fluo-4 calcium fluorescence FDSS; stronger effect = lower value; O95180; 4% of 100,000 active;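 active = single-dose well whose peak fluorescence ratio is a statistical outlier from its plate by either plate-standardised score or position-corrected B-score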
PostGolgi ctrl: inhibits growth of the yeast control strain; efflux-deficient yeast background strain, growth absorbance A615, 16 h; inhibition, % at 10 µM; 5% of 98,000 active; AID 738
PostGolgi yeast: growth inhibition of a yeast mutant, post-Golgi transport screen; post-Golgi transport phenotypic cell assay; inhibition, % at 10 µM; 0.9% of 98,000 active; AID 739;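 also: yeast cells grown in 1536-well plates; yeast grown about 18 h at 30C before absorbance read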
Smad3 inh: Smad3 (human) transcription factor binding inhibition; inhibition, % at 25 µM; 0.29% of 88,000 active; P84022; TR-FRET Smad3/Dy647-FoxH1 peptide binding, europium anti-His;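 active = compounds that reduce the energy-transfer binding signal between the protein and its labelled peptide by more than half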;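 also: 0% = Smad3 plus labelled peptide maximal FRET and 100% = peptide-only background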
DAT uptake mod: changed human dopamine transporter uptake under cocaine IC80; 1.3% of 110,000 active; LLC-PK1 hDAT cells, [14C]-dopamine uptake with cocaine IC80; actives deviate in either direction; B-score at 10 µM; Q01959; AID 449768;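 active = Z score or B-score, a plate-position-corrected score, falls beyond the plate's 99.7% confidence bounds, in either direction; inactive = both scores lie inside the 99.7% bounds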;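 also: scored against the spread of the other compound wells on the same plate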
Target sequence (Q01959 whole entry, looked up): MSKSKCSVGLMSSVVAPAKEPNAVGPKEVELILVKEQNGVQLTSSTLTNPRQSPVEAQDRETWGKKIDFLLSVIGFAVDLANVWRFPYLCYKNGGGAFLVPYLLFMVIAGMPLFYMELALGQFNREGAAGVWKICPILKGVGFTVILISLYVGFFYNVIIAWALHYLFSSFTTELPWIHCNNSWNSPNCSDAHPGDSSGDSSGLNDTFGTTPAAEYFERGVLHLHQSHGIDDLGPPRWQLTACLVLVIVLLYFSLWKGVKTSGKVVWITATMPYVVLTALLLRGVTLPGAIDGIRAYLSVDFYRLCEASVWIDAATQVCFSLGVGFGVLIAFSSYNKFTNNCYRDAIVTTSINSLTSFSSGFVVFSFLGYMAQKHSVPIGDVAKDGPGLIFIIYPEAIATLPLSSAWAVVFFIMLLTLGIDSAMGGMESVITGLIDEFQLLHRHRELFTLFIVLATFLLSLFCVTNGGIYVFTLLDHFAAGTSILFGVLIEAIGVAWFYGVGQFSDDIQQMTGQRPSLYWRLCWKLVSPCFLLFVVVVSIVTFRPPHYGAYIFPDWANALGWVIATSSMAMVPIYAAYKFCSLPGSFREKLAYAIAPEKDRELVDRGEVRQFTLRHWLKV
TNAP act mid DEA: activators of human TNAP at intermediate phosphate acceptor. P05186. purified TNAP, CDP-star luminescence, 100 mM DEA, 30 min; stronger effect = higher value; scale: 0 levamisole-inhibited, 1 vehicle-only enzyme. activation factor at 20 µM. 64,000 tested, under 10 active;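 active = activation factor of at least 2 at 20 µM, relative to controls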
The depositor's hits bear a star; · = not tested or not shown. Only some compounds are listed: those with a hit (about 8.7% of all), similar ones and a draw of the others. Rule as the data show it, unless noted: active = inhibition above about 30%; inactive = the rest.

SMILES	Cav3 T inh	PostGolgi ctrl	PostGolgi yeast	Smad3 inh	DAT uptake mod	TNAP act mid DEA
Cc1csc(SCC(=O)NCc2cccs2)n1	0.406	38.3*	1.9	0.1	-0.508	1
C=CCNc1nc(-c2cccc(OC)c2O)nc2ccccc12	·	16.6	-3.0	-0.6	-0.701	1
O=C(c1cc([N+](=O)[O-])ccc1N1CCCCC1)N1CCCCC1	0.0643	-2.4	0.3	·	-0.328	·
Cc1cccc(OCc2nnc(SCC(=O)N(C(C)C)C(C)C)n2Cc2ccco2)c1C	-6.6*	11.7	17.1	-8.5	1.83	1
CCNC(=O)c1cc2c(=O)n3cccc(C)c3nc2n1C	·	·	·	2.8	·	1
COC(=O)C(CCCCNC(=O)OCc1ccccc1)NC(=O)CN (stereo not given)	0.699	7.2	32.1*	5.8	0.216	0.8
O/N=C/c1cc(Cl)ccc1OCc1ccccc1Cl	0.206	29.8	7.3	·	1.14	·
COC(=O)c1ccc(OCC2c3cc(OC)c(OC)cc3CCN2C(=O)c2ccco2)cc1 (stereo not given)	-1.73	27.7	-3.3	-0.6	-1.4	0.9
CC(NC(=O)c1ccc(F)cc1)c1ccc2c(c1)CCCC2 (stereo not given)	-8.54*	10.7	11.0	·	0.231	·
CCOc1ccc(-n2cnnn2)cc1S(=O)(=O)Nc1c(C)cccc1C	0.0251	42.2*	-1.1	-1.1	0.378	1
COc1ccc(NC(=S)N2CCC(C(=O)N3CCCCCC3)CC2)cc1	-0.0348	-4.7	7.3	·	-0.0132	·
Cc1cc(C(=O)N2CC(C)CC(C)C2)n(-c2ccccc2)n1 (stereo not given)	-0.0753	32.1*	-1.4	·	-1.68	1
CCN(CC)Cc1nc2c(c(=O)[nH]1)C1(CCCC1)Cc1ccccc1-2	-6.72*	15.2	-1.8	-7.3	0.391	·
COc1cccc(NC(=O)c2ccccc2-c2nc(-c3ccc(F)cc3)no2)c1	-1.09	55.7*	25.2	2.0	-0.594	0.9
COCc1cc(C)nc(NCCO)c1C#N	-0.0836	8.7	-2.8	-1.5	-0.459	·
Cc1ccc(N2C(=O)c3n[nH]c(C)c3C2c2ccco2)cc1 (stereo not given)	0.217	4.0	8.3	-0.2	-0.593	·
CC1(c2cnc(Nc3ccccc3)s2)CCC(=O)O1 (stereo not given)	0.834	38.6*	-4.7	4.2	-0.293	0.9
CCn1c(=O)cc(OCC(=O)N2CCN(C(=O)c3ccco3)CC2)c2ccccc21	1.08	-0.1	0.6	·	-1.19	0.9
CCOC(=O)c1nnn(-c2nonc2N)c1-c1ccc(OCC)cc1	-1.21	12.0	0.6	2.5	-0.13	0.9
Cc1cc(NC(=O)COC(=O)C(Nc2ccc(C(F)(F)F)cc2Cl)C(C)C)no1 (stereo not given)	-4.53*	59.1*	3.4	-2.4	0.2	0.9
CC1CC(Nc2ccccc2)c2ccccc2N1C(=O)c1cccnc1 (stereo not given)	0.2	·	·	3.9	-1.66	·
O=C(NC12CC3CC(CC(C3)C1)C2)N1CCN(S(=O)(=O)c2ccc(Cl)cc2)CC1	-7.03*	23.0	-0.8	1.2	-0.701	0.8
Cn1cccc1Cc1nnc(SCC(=O)NCc2ccccc2)n1-c1ccc(F)cc1	-0.936	-7.9	0.4	-10.2	-0.0104	1
CN1CCc2nc(SCc3ccc(Cl)cc3)c(C#N)c(-c3cccs3)c2C1	-2.06	·	·	·	1.59	·
C=CCOC(=O)C(C#N)c1nc2ccccc2nc1N1CCN(c2ccccc2OC)CC1 (stereo not given)	-9.25*	12.1	3.9	9.6	-0.359	0.8
SMILES	Cav3 T inh	PostGolgi ctrl	PostGolgi yeast	Smad3 inh	DAT uptake mod	TNAP act mid DEA
COc1ccc(OC)c(S(=O)(=O)n2cnc3cc(C)c(C)cc32)c1	0.202	30.1*	5.3	-7.1	0.474	0.8
CCC(CC)C(=O)Nc1cccc(C(=O)NCc2ccco2)c1	-1.78	42.4*	-5.0	-12.5	-0.161	0.9
c1ccc(-c2nc(NCc3cccnc3)c3ccccc3n2)cc1	-1.09	8.8	8.6	·	0.32	·
CCOc1ccccc1-c1nnc(SCC(=O)Nc2ccccc2)o1	-2.34	43.3*	-5.8	6.7	0.0214	1
Cc1[nH]nc2c1/C(=N\O)CC(C)(C)C2	-0.374	39.2*	-2.3	13.4	-0.265	0.9
O=C(Cn1nc(-c2ccc(Cl)cc2)ccc1=O)NCCCN1CCN(Cc2ccccc2)CC1	·	-3.8	0.1	5.5	·	0.9
CCN(CC)S(=O)(=O)c1ccc(C(=O)NCCSc2c[nH]c3ccccc23)cc1	-4.61*	·	·	·	0.461	·
CSCCC(NS(=O)(=O)c1ccc(Cl)cc1)C(=O)OCC(=O)N(C(C)C)C(C)C (stereo not given)	-3.38*	11.7	-7.1	·	0.58	·
CCCOc1ccccc1NC(=O)c1c(-c2ccccc2)noc1C	-4.84*	14.8	5.8	0.0	-0.023	0.8
Cc1cc(C)nc(NC(=O)COc2cc(Cl)cc(Cl)c2)n1	-0.094	32.3*	9.4	13.8	-1.02	·
Cc1[nH]c2ccccc2c1SCCNC(=O)c1ccc(Br)o1	-4.14*	·	·	-3.3	-0.313	·
Cc1ccc(Cl)cc1N1CCN(C(=O)C2CCN(S(=O)(=O)c3c(C)nn(C)c3C)CC2)CC1	·	40.8*	1.8	2.5	-0.412	0.9
Cc1cccc(NC(=O)N2CCCC2C(=O)NCc2cccs2)c1 (stereo not given)	0.0491	7.1	-4.7	8.1	-0.507	·
Cc1ccc(C2CC(c3ccc(F)cc3)Nc3nc(N)nn32)cc1 (stereo not given)	-0.0472	7.5	1.5	2.7	-1.45	1.1
N#Cc1cc2c(nc1SCc1ccccc1)CCCCC2	-0.815	30.9*	-2.5	-6.9	-0.0325	·
Cc1nc2ccc(NC(=O)c3cccs3)cc2c(=O)n1Cc1ccc(Cl)cc1	-2.53	32.4*	-2.7	·	0.024	·
O=C(N/N=C/c1cccc(F)c1)c1csc2c1CCCC2	·	50.1*	-8.0	·	-0.0995	·
O=C(/C(=C/c1ccc(Cl)cc1)c1nc2ccccc2[nH]1)c1ccccc1	0.92	102.4*	61.7*	·	-0.506	·
COc1cc(C(=O)N(Cc2cccnc2)Cc2cc3cc4c(cc3[nH]c2=O)OCCO4)cc(OC)c1OC	1.62	15.5	-6.1	5.9	-0.949	·
Cn1cc(CC(=O)N2CCN(c3ccc(Cl)cc3)CC2)c2ccccc21	-4.5*	2.8	-0.2	2.9	0.573	1
CC(C)c1nc(SCC(=O)N2c3ccccc3CC2C)c2ccccc2n1 (stereo not given)	-3.43	37.0*	11.9	·	-0.473	·
COC(=O)c1ccc(CSc2nc(N3CCOCC3)c3c(c2C#N)CC(C)(C)OC3)o1	-2.17	18.9	8.0	6.1	0.883	0.8
Cc1cccc(N(CC(=O)NC2CCCC2)C(=O)CS(=O)CC(=O)Nc2ccc3c(c2)OCO3)c1C (stereo not given)	-0.298	·	·	8.4	-0.0736	·
O=C(CSc1nnc(CNc2ccc(F)cc2)o1)N1c2ccccc2Sc2ccccc21	-5.49*	50.1*	10.9	·	0.243	·
